Source: PubChem (The Scripps Research Institute Molecular Screening Center)
Shown are actives, neighbours in structure and some others; about 2.9% of the full set was active somewhere.
proKLK7 act: activates the human kallikrein-7 zymogen | activation, % at 7 µM | purified proKLK7, EDANS-DABCYL substrate fluorescence; 100% is mature enzyme control, 0% vehicle | P49862 | 370,000 compounds, 0.9% hits;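 active means activation above the mean of all tested compounds plus 3 SD, computed per campaign excluding outliers beyond control limits, cut at about 13% in these data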
PLC-gamma1 inh: blocks human PLC-gamma1 enzyme activity | P19174 | purified PLC-gamma1, fluorogenic substrate, fluorescence | inhibition, % at 12.2 µM | 370,000 compounds, 0.84% hits | AID 720700; in the data active means inhibition above about 9.5%
Target sequence (P19174 whole entry, looked up): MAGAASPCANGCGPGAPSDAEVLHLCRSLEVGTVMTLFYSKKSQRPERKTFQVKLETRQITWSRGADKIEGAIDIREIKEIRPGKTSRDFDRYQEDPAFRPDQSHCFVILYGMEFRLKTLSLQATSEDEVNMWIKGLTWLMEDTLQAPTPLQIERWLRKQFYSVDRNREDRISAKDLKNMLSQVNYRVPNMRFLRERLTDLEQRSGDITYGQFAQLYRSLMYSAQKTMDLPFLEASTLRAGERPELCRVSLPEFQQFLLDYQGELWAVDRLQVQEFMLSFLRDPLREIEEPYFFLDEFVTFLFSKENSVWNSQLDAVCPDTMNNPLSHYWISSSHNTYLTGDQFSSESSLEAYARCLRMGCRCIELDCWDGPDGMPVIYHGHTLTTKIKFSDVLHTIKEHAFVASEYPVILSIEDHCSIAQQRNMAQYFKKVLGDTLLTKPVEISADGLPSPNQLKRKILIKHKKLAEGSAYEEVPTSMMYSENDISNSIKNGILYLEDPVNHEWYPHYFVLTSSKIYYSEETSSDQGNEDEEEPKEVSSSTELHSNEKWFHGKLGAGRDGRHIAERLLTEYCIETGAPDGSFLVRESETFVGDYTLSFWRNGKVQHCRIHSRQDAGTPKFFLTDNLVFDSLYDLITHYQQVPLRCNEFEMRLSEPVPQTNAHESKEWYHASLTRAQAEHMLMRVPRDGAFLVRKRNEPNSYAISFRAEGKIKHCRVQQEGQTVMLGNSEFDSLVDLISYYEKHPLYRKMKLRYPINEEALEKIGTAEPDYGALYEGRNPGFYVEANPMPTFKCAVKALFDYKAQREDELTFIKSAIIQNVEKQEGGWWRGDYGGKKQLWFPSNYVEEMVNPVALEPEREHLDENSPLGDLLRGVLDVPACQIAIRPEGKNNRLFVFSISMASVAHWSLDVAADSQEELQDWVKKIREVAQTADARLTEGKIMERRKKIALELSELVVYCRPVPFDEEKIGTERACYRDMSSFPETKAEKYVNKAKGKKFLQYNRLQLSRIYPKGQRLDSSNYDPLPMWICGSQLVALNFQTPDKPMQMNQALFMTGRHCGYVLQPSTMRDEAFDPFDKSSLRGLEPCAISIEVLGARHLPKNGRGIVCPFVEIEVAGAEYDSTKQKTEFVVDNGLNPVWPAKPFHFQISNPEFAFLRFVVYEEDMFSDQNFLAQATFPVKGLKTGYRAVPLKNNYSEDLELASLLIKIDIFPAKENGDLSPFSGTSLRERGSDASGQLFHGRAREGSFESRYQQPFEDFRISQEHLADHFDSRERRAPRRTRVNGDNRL
ADAM10 inh: ADAM10 inhibition, QFRET primary screen. 370,000 compounds, 0.62% hits. recombinant ADAM10, EDANS/DABCYL FRET peptide cleavage, 3 h. O14672. inhibition, % at 7 µM;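 active means inhibition above a per-campaign cutoff equal to the mean of compounds falling between control-based bounds plus 3 SD, cut at about 20% in these data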;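 further: 0% = DMSO wells while the 100% control is not disclosed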
ADAM17 inh: inhibitors of human ADAM17; P78536; 370,000 compounds, 0.83% hits; inhibition, % at 6.95 µM; recombinant ADAM17, EDANS/DABCYL FRET peptide cleavage;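 active means inhibition above the mean of compounds lying between control limits plus 3 SD, set per campaign, cut at about 8.5% in these data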;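 further: 0% = DMSO-only wells as the low control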
PLC-beta3 inh: PLC-beta3 (human) inhibition, primary screen. inhibition, % at 12.2 µM. Q01970. 370,000 compounds, 0.18% hits. Purified PLC-beta3, fluorogenic substrate, fluorescence;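 further: 0% = median of compound wells on plate and 100% = full blocker control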
PLCgamma1 ctr: inhibits human PLC-gamma1 in PLC-beta3 counter-screen. 3,300 compounds, 3.1% hits. inhibition, % at 12.3 µM. purified PLC-gamma1, fluorogenic substrate, fluorescence. shares compounds with PLC-gamma1 inh; in the data active means inhibition above about 9.5%
PLCbeta3 conf: confirmation of human PLC-beta3 inhibitors; inhibition, % at 12.3 µM; 3,300 compounds, 1% hits; shares compounds with PLC-gamma1 inh; purified PLC-beta3, fluorogenic substrate fluorescence
* = called active by the depositor; · = not tested or not shown. Unless noted, no stated cut-off is given here; in the data, active means inhibition above about 11%; inactive means the rest.

SMILES	proKLK7 act	PLC-gamma1 inh	ADAM10 inh	ADAM17 inh	PLC-beta3 inh	PLCgamma1 ctr	PLCbeta3 conf
C=CCn1c(SCC(=O)OC(C)C)nnc1-c1ccc(C)cc1	0	-4	-10	-4	0	·	·
Cc1ccc(CNC(=O)OC(C)(C)C)c(/C=C/S(=O)(=O)NCc2ccc(F)cc2)c1	0	4	2	3	3	·	·
Cc1c(C(=O)N2CCCC(C)(C(=O)NS(=O)(=O)C3CC3)C2)oc2ccccc12 (stereo not drawn)	1	2	4	2	4	·	·
COc1ccc(/C=C/S(=O)(=O)NCCc2ccccc2)c(CNC(=O)OC(C)(C)C)c1	0	-4	9	2	-4	·	·
Cn1c(=O)[nH]c(=O)c2c1nc(N1CCCCCC1)n2CCOc1ccccc1	0	11*	-8	0	-8	-4	-1
COc1cccc(Oc2cn[nH]c2-c2ccc(OC)cc2O)c1	0	6	19	7	-1	·	·
COc1ccc(CCNC(=O)Nc2nnc([C@@H]3C[C@H](O)[C@@H](CO)O3)s2)cc1OC	1	2	-14	-4	1	·	·
COc1ccc(-c2cncc3nccn23)cc1OC	1	-121	-127	-25	-156	·	·
C=CCC[C@@H](Cc1ccc(F)cc1)C(=O)OC[C@@H](Cc1c[nH]c2ccccc12)NC(=O)[C@@H](CC=C)CC(=O)N[C@H](CO)Cc1ccccc1	0	2	9	4	5	·	·
CCN(C(=O)Cn1cnc2c(nc3n2CCCCC3)c1=O)c1cccc(Cl)c1	0	12*	7	0	0	-7	-5
CCOC(=O)N1CCN(C(=O)C[C@H]2C[C@@]3(C(=O)OC)C(=C[C@H](C(C)C)O[C@@H]3C3CC3)N(CCC3=CCCCC3)C2=O)CC1	1	0	2	0	0	·	·
O=c1nc(NCc2ccco2)sc2ncccc12	0	1	-3	-1	0	·	·
CC(=O)Nc1nnc(SCC(=O)NCCOc2ccccc2)s1	0	9.9*	4	1	2	-5	0
Cc1ccc(C(=O)NCC(=O)NCC(=O)OCC(=O)c2ccc(F)cc2)cc1	0	13*	-10	-2	-11	-5	-2
O=C(CCl)Nc1cccc(S(=O)(=O)N2CCCCCC2)c1	1	2	9	1	5	·	·
COc1cccc2cc(C(=O)NCC3CCCO3)c(=O)oc12 (stereo not drawn)	-6	-65	-10	-12	-78	·	·
CC(C)CN1C(=O)C(=O)N(CC(=O)Nc2cc(Cl)ccc2Oc2ccccc2)C1=O	0	20*	1	2	3	7	10
CCOc1ccc(C(=O)NCCC2=CCCCC2)cc1OCC	1	11*	4	0	5	-5	0
CC1(C(=O)Nc2cccc(NS(C)(=O)=O)c2)Cc2c(-c3ccc(C(N)=O)cc3)ccnc2O1 (stereo not drawn)	0	10*	1	-2	6	7	2
CCOc1cccc(N(C(=O)C2COc3ccccc3O2)C(C(=O)NC2CCCCC2)c2ccc(O)cc2)c1 (stereo not drawn)	0	8	14	5	11*	-3	0
COc1ccc(-c2ccc3c(c2)c(Sc2ccccc2)c(-c2ccccc2)n3C)cc1	0	2	-6	-5	0	·	·
CC1=CC2C3C(=O)N(c4ccccc4)C(=O)C3C1C(=O)C2(O)C(C)C (stereo not drawn)	0	-1	-12	-3	-1	·	·
CC(=O)Nc1ccc(S(=O)(=O)NC2CC(=O)N(c3ccc(C)c(C)c3)C2)cc1 (stereo not drawn)	0	12*	8	2	-3	-2	0
COc1ccc(N/N=C(\C#N)C(=N)N2CCCCC2)cc1	0	0	-8	-1	-1	·	·
O=C(c1ccc([N+](=O)[O-])cc1)N1CCOC12CCN(c1ncc(C(F)(F)F)cc1Cl)CC2	0	11*	9	6	9	3	1
SMILES	proKLK7 act	PLC-gamma1 inh	ADAM10 inh	ADAM17 inh	PLC-beta3 inh	PLCgamma1 ctr	PLCbeta3 conf
O=C(c1ccoc1)N1CCN(c2cc(-c3cccnc3)nc3cc(-c4cccc(Cl)c4)nn23)CC1	-10	-145	-143	-43	-211	·	·
COc1ccc(NC(=O)C2CC(=O)OC2c2ccccc2)cc1 (stereo not drawn)	0	10*	0	3	6	-5	-1
Cc1ccc(NS(=O)(=O)N2CCOCC2)cc1	-1	12*	-20	-4	-2	-4	-1
CCCCNC(=O)OCCCN1CCC2(CCC(c3ccccc3)CC2)C1 (stereo not drawn)	1	1	-4	-3	0	·	·
COc1ccccc1NS(=O)(=O)c1cc(NC(=O)c2ccc(Cl)nc2)ccc1Cl	1	-2	4	6	2	·	·
O=C(Nc1ccc2ccccc2c1)C1CC2CCC1C2 (stereo not drawn)	·	0	1	4	1	·	·
Cc1ccnc(NC(=O)C23CC4CC(CC(C4)C2)C3)c1	0	8	9	6	11*	-2	-2
Cc1[nH]c2ccccc2c1N=Nc1cc(C(=O)O)cc(C(=O)O)c1	1	11*	-3	1	-4	-2	1
CC(C)(C)c1cc(=O)n(-c2ccccc2)[nH]1	0	28*	1	0	9	7	2
CCc1c(-c2cccc(OC)c2)ncn1Cc1cccc(-c2ccccc2)c1	0	1	8	4	-7	·	·
CCc1ccc2[nH]c(C)c(CN3CCCCCC3)c(=O)c2c1	-1	0	-5	-5	2	·	·
C[C@@H]1CCN(C2CC2)S(=O)(=O)c2c(cccc2N2CC[C@@H](N(C)C)C2)O1	-1	1	-4	-3	0	·	·
CSCCC(c1nc2ccccc2[nH]1)n1c(/C=C/c2ccc(Cl)cc2)nc2ccccc21 (stereo not drawn)	0	5	-6	8	-2	·	·
CCCC/C=C1/[C@@H](C(C)C)N(Cc2ccc3c(c2)OCO3)C2=N[C@H](c3ccccc3)CC(=O)N21	·	8	9	4	11*	2	0
CC(=O)c1cc(-c2ccc3c(c2)OCO3)c(=O)n2c1CCC2	0	-1	-1	0	-4	·	·
CCN(CC)S(=O)(=O)c1ccc(F)cc1	0	11*	6	5	7	4	3
C#CCOCCOCCOCCNc1nc(N2CCN(C(=O)[C@H](CCCCN)n3cc([C@@H](N)C(C)CC)nn3)CC2)nc(N2CCN(C(=O)[C@H](CCCCN)n3cc([C@@H](N)C(C)CC)nn3)CC2)n1 (stereo partly drawn)	·	10*	-12	-5	7	0	6
O=C(O)c1cccc(-n2cccc2/C=C2/NC(=O)N(c3ccc(Cl)cc3)C2=O)c1	0	22*	7	0	-10	-8	-23
CCn1c(COc2ccccc2C)nnc1SCC(=O)N1CCC(C)CC1	0	-5	4	-2	2	·	·
COc1ccc(C(=O)O/N=C(\N)Cc2ccc([N+](=O)[O-])cc2)c(OC)c1	0	10*	-6	-6	-9	-51	-46
COc1cc([N+](=O)[O-])ccc1NC(=O)CC1SC(=Nc2ccc(F)cc2)N(CCC2=CCCCC2)C1=O (stereo not drawn)	0	2	1	0	1	·	·
O=S(=O)(c1ccccc1)c1ccccc1/C=N\O	0	11*	0	2	1	-4	-5
